# In PubChem BioAssay (NCI):
# Compounds without any hit were thinned out: in the full panel of roughly 83,000, 20% have a hit.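 Method: cells in 96-well plates; compound added at one concentration; 48 h incubation; percent growth measured; values under 10 scored active.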 Activity calls are given as the source filed them.
# Test system: SK-OV-3 ovarian
# Assay: NCI-60 one-dose screen, 48 h (100 = growth as untreated, 0 = no growth, -100 = all killed)
# Settings: 10 µM unless noted
row,Structure (SMILES),growth
1,Nc1nc2ccc(CNc3ccc(C(=O)NC(CC(=O)O)C(=O)O)cc3)cc2c(=O)[nH]1 (configuration not stated),76.8% (inactive)
2,Cc1cn(C2CC(F)C(CO)O2)c(=O)[nH]c1=O (configuration not stated),93.1% (inactive)
3,CN(C)C(=O)Nc1nc2cc(Cl)c(Cl)cc2[nH]1,20.1% (inactive)
4,Cc1cccc(NC(=O)CCc2ccc(N3C(N)=NC(N)=NC3(C)C)cc2)c1,60.3% (inactive)
5,COc1cc(/C=C/C(=O)c2c(C)[n+]([O-])c3ccccc3[n+]2[O-])ccc1O,97.8% (inactive)
6,CCC1CN2C(=N1)c1ccccc1-c1cc(Cl)ccc12 (configuration not stated),29.6% (inactive)
7,CC(C(C(=O)N1CCCCC1)N1CCCCC1)N1CCCCC1 (configuration not stated),103% (inactive)
8,NC(CSC(c1ccccc1)(c1ccccc1)c1ccc(F)cc1)C(=O)O (configuration not stated),34.3% (inactive)
9,CS(=O)(=O)OCC(COS(C)(=O)=O)C(c1ccccc1)c1ccccc1,101% (inactive)
10,S=c1ssnc1-c1ccccn1,67.8% (inactive)
11,O=C(Cn1c2ccccc2c2ccncc21)N/N=C/c1cc(O)c(O)c(O)c1,99.4% (inactive)
12,CN(C)c1ccc(/C=N/N=C(N)N)cc1,82.5% (inactive)
13,Cc1cc2c(cc1C)N(C(=O)CCl)CCN2C(=O)CCl,53% (inactive)
14,O=C(O)c1cc2ccccc2cc1Nc1ccccc1,106% (inactive)
15,O=C(Nc1ccccc1Cl)c1c[nH]c(=O)c(-c2ccc(N3CCCOC4(CC4)C3)cc2)c1,74.6% (inactive)
16,Clc1ccc2c(c1)nnn1c3ncccc3c(Br)c21,51.3% (inactive)
17,Cc1nssc1=S,110% (inactive)
18,FC(F)(F)c1cn(CC2CNC2)c2ncnc(Cl)c12,108% (inactive)
19,CN1CCN(Cn2nc(-c3cc(Cl)cc(Cl)c3Cl)n(/N=C/c3ccc(Cl)cc3)c2=S)CC1,101% (inactive)
20,NC(N)=N/N=C/c1ccc([N+](=O)[O-])cc1,108% (inactive)
21,CC1=C2C(=C[C@@](C)(CO)[C@@H]2OC(=O)N(C)CCN(C)C(=O)OC(C)(C)C)C(=O)[C@](C)(O)C12CC2,35.3% (inactive)
22,Nc1nc(=S)ss1,101% (inactive)
23,COC(=O)c1oc2c(C(C)=O)c(OCCN3CCCCC3)ccc2c1C,107% (inactive)
24,Cc1cc[n+](CCCC[n+]2ccc(C)cc2)cc1,116% (inactive)

# Test system: IGROV1 ovarian
# Assay: as above
# Settings: 10 µM unless noted
row,Structure (SMILES),growth
1,COC(OC)C1(c2ccccc2)NC(=O)NC1=O (configuration not stated),142% (inactive)
2,COc1cc(-c2nc3sc(C)cn3c2/C=C2\C(=O)Nc3ccccc32)c(Br)c(OC)c1OC,-11.8% (active)
3,Nc1ccc(S(=O)(=O)Nc2cc(I)cc(I)c2)cc1,104% (inactive)
4,COc1cc(/C=C/C(=O)c2c(C)[n+]([O-])c3ccccc3[n+]2[O-])ccc1O,61.4% (inactive)
5,CC(C(C(=O)N1CCCCC1)N1CCCCC1)N1CCCCC1 (configuration not stated),160% (inactive)
6,CS(=O)(=O)OCC(COS(C)(=O)=O)C(c1ccccc1)c1ccccc1,102% (inactive)
7,O=C(Cn1c2ccccc2c2ccncc21)N/N=C/c1cc(O)c(O)c(O)c1,107% (inactive)
8,CN(C)c1ccc(/C=N/N=C(N)N)cc1,69.8% (inactive)
9,O=C(Nc1ccccc1Cl)c1c[nH]c(=O)c(-c2ccc(N3CCCOC4(CC4)C3)cc2)c1,85.7% (inactive)
10,FC(F)(F)c1cn(CC2CNC2)c2ncnc(Cl)c12,105% (inactive)
11,CC1=C2C(=C[C@@](C)(CO)[C@@H]2OC(=O)N(C)CCN(C)C(=O)OC(C)(C)C)C(=O)[C@](C)(O)C12CC2,9.25% (active)
12,Nc1nc(=S)ss1,133% (inactive)
13,COC(=O)c1oc2c(C(C)=O)c(OCCN3CCCCC3)ccc2c1C,-8.51% (active)

# Test system: OVCAR-3 ovarian
# Assay: as above
# Settings: 10 µM unless noted
row,Structure (SMILES),growth
1,CCOc1ccc(NC(=O)Nc2cc(C(C)C)ccc2C)cc1,50.9% (inactive)
2,NS(=O)(=O)c1ccc(-n2nc(-c3ccc(Cl)cc3)ccc2=O)cc1,106% (inactive)
3,COC(OC)C1(c2ccccc2)NC(=O)NC1=O (configuration not stated),126% (inactive)
4,CC1=C[S+](c2ccccc2)c2cccc3cc4ccccc4c1c23 (configuration not stated),-82.9% (active)
5,O=C(Nc1ccccc1F)Nc1ccccc1Cl,102% (inactive)
6,O=C(C[n+]1ccccc1Cl)c1ccc2c(c1)CCCC2,93.6% (inactive)
7,CC1(C)N=C(N)N=C(N)N1c1cccc(CCCCc2ccccc2)c1,-16.8% (active)
8,COc1ccc(/C=C2\CS(=O)(=O)C/C(=C\c3ccc(OC)cc3)C2=O)cc1,-66.2% (active)
9,CC1(C)N=C(N)N=C(N)N1c1ccc(OCC(=O)Nc2ccccc2)c(Cl)c1,56.7% (inactive)
10,COc1ccc2c(c1)nnc1c3cccnc3[nH]c21,-51.1% (active)
11,CC(=O)N[C@@H](CNC(=O)c1cc(NC(=O)c2cc(NC(=O)c3cc(NC(=O)c4nccn4C)cn3C)cn2C)cn1C)CC(=O)Nc1cn(C)c(C(=O)Nc2cc(C(=O)Nc3cc(C(=O)Nc4cc(C(=O)NCCCN(C)CCCNC(=O)c5cccc(C(=O)O)c5)n(C)c4)n(C)c3)n(C)c2)n1,102% (inactive)
12,Nc1nc2ccc(CNc3ccc(C(=O)NC(CC(=O)O)C(=O)O)cc3)cc2c(=O)[nH]1 (configuration not stated),58.2% (inactive)
13,Cc1cn(C2CC(F)C(CO)O2)c(=O)[nH]c1=O (configuration not stated),137% (inactive)
14,CN(C)C(=O)Nc1nc2cc(Cl)c(Cl)cc2[nH]1,-49.9% (active)
15,Cc1cccc(NC(=O)CCc2ccc(N3C(N)=NC(N)=NC3(C)C)cc2)c1,65.6% (inactive)
16,CCC1CN2C(=N1)c1ccccc1-c1cc(Cl)ccc12 (configuration not stated),20.4% (inactive)
17,CC(C(C(=O)N1CCCCC1)N1CCCCC1)N1CCCCC1 (configuration not stated),119% (inactive)
18,NC(CSC(c1ccccc1)(c1ccccc1)c1ccc(F)cc1)C(=O)O (configuration not stated),-39.5% (active)
19,CS(=O)(=O)OCC(COS(C)(=O)=O)C(c1ccccc1)c1ccccc1,127% (inactive)
20,O=C(Cn1c2ccccc2c2ccncc21)N/N=C/c1cc(O)c(O)c(O)c1,106% (inactive)
21,CN(C)c1ccc(/C=N/N=C(N)N)cc1,66.3% (inactive)
22,Cc1cc2c(cc1C)N(C(=O)CCl)CCN2C(=O)CCl,-95.8% (active)
23,O=C(O)c1cc2ccccc2cc1Nc1ccccc1,108% (inactive)
24,O=C(Nc1ccccc1Cl)c1c[nH]c(=O)c(-c2ccc(N3CCCOC4(CC4)C3)cc2)c1,64.5% (inactive)
25,Clc1ccc2c(c1)nnn1c3ncccc3c(Br)c21,70.8% (inactive)
26,FC(F)(F)c1cn(CC2CNC2)c2ncnc(Cl)c12,103% (inactive)
27,NC(N)=N/N=C/c1ccc([N+](=O)[O-])cc1,117% (inactive)
28,CC1=C2C(=C[C@@](C)(CO)[C@@H]2OC(=O)N(C)CCN(C)C(=O)OC(C)(C)C)C(=O)[C@](C)(O)C12CC2,3.63% (active)
29,Nc1nc(=S)ss1,116% (inactive)
30,Cc1cc[n+](CCCC[n+]2ccc(C)cc2)cc1,106% (inactive)
